Assay [1] in a line: NCI Yeast Anticancer Drug Screen. Data for the rad50 strain (AID 155).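 Further: 0% = growth of vehicle-only cultures of the same strain.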 Conditions: S. cerevisiae rad50 strain growth inhibition, hits give high values. In short, it runs like this: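 Cells are treated with compound, grown, and their growth is then scored against vehicle-only cultures of the same repair-deficient yeast strain.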
A short description of assay [2]: NCI Yeast Anticancer Drug Screen. Data for the mec2-1 strain (AID 157). The note with it: S. cerevisiae mec2-1 strain, hits give high values. In short, it runs like this: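 mec2-1 yeast strain, carrying an alteration in DNA damage repair or cell cycle control, was exposed to compounds; growth inhibition was measured relative to vehicle-treated controls.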
A short description of assay [3]: NCI Yeast Anticancer Drug Screen. Data for the sgs1 mgt1 strain (AID 161).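 Further: 0% = growth of cultures given vehicle only.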 Conditions: S. cerevisiae sgs1 mgt1 strain, hits give high values. An outline of the steps: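 Percent growth inhibition was derived by comparing compound-exposed mutant yeast with vehicle-exposed cultures. The strain carries alterations in DNA damage repair.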
Assay [4] can be described thus: NCI Yeast Anticancer Drug Screen. Data for the bub3 strain (AID 167). The note with it: S. cerevisiae bub3 mutant strain, hits give high values. An outline of the steps: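 Part of a panel of yeast mutants defective in DNA damage repair or cell cycle regulation. Each strain is grown with compound, and inhibition is calculated relative to solvent-treated cultures.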

The nature of assay [5]: NCI Yeast Anticancer Drug Screen. Data for the mlh1 rad18 strain (AID 175). Conditions: S. cerevisiae mlh1 rad18 strain growth inhibition, hits give high values. An outline of the steps: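 Growth inhibition of the yeast strain was measured after compound exposure and expressed relative to vehicle-treated controls. The strain carries defined defects in DNA damage repair.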

Assay [6] in a line: NCI Yeast Anticancer Drug Screen. Data for the cln2 rad14 strain (AID 165).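 Further: 0% = growth equal to vehicle treated cultures.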 The note with it: S. cerevisiae cln2 rad14 strain, hits give high values. An outline of the steps: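 Yeast carrying cln2 and rad14 alterations (cell cycle control and DNA damage repair) were exposed to compounds. Growth inhibition was measured against vehicle-treated controls.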
Setting [7] is: at 5.0 µM (retest, dose inferred, filed as 0.5).
[8] abbreviates: at 50.0 µM (retest, dose inferred, filed as 5.0).

About 79,000 compounds went through this panel and 15% of them were active in at least one assay; those are over-represented in the sample as a whole. A number with no mark means an inactive call. The source made the active and inactive calls. No stated cut-off is given here; in the data, active means growth inhibition above about 70%; inactive means the rest.

With `O=P(O)(O)Oc1c(O)c2ccccc2c2ccccc12`, the growth inhibition was 14% in assay [1] (setting [7]); 73% (active) in assay [1] (setting [8]); 91.4% (active) in assay [1] (at 50.0 µM); 22% in assay [2] (setting [7]); 95% (active) in assay [2] (setting [8]); 94.8% (active) in assay [2] (at 50.0 µM). Moreover, the growth inhibition was 17% in assay [3] (setting [7]); 85% (active) in assay [3] (setting [8]); 97.5% (active) in assay [3] (at 50.0 µM); 25% in assay [4] (setting [7]); 92% (active) in assay [4] (setting [8]); 99.6% (active) in assay [4] (at 50.0 µM). Also, the growth inhibition in assay [5] (setting [7]) is 17%; in assay [5] (setting [8]) it was 94% (active); in assay [5] (at 50.0 µM) it was 99.3% (active).
`O=C(/C=C/c1cc(O)c(O)cc1O)OCCc1ccccc1`: the growth inhibition in assay [1] (setting [7]) is 17%; in assay [1] (setting [8]) it was 50%; in assay [1] (at 50.0 µM) it was 47.1%; in assay [2] (setting [7]), 16%; in assay [2] (setting [8]), 61%; in assay [2] (at 50.0 µM), 75.5% (active). The growth inhibition in assay [3] (setting [7]) is 20%; in assay [3] (setting [8]), 64%; in assay [3] (at 50.0 µM), 69.8%; in assay [6] (setting [7]), 32%; in assay [6] (setting [8]) it was 33%; in assay [6] (at 50.0 µM), 53.7%. For the same compound, the growth inhibition in assay [5] (setting [7]) was 21%; in assay [5] (setting [8]), 75% (active); in assay [5] (at 50.0 µM) it was 68.5%.
As to `CN(C)C=NCCNc1ccc([N+](=O)[O-])cn1`, the growth inhibition is -154% in assay [1] (setting [7]); -166% in assay [1] (setting [8]); 4.4% in assay [1] (at 50.0 µM); -49% in assay [2] (setting [7]); -57% in assay [2] (setting [8]); 4.2% in assay [2] (at 50.0 µM). Moreover, the growth inhibition is -62% in assay [3] (setting [7]); -66% in assay [3] (setting [8]); -6.6% in assay [3] (at 50.0 µM); -46% in assay [6] (setting [7]); -59% in assay [6] (setting [8]); 24.5% in assay [6] (at 50.0 µM). Also, the growth inhibition in assay [5] (setting [7]) was -139%; in assay [5] (setting [8]), -120%; in assay [5] (at 50.0 µM), 3.6%.
Turning to `NCc1ccc(O)c(O)c1O`, the growth inhibition was -2% in assay [1] (setting [7]); 78% (active) in assay [1] (setting [8]); 14.9% in assay [1] (at 50.0 µM); 8% in assay [2] (setting [7]); 80% (active) in assay [2] (setting [8]); 14.4% in assay [2] (at 50.0 µM). In addition, the growth inhibition in assay [3] (setting [7]) was 8%; in assay [3] (setting [8]) it was 61%; in assay [3] (at 50.0 µM), 38.2%; in assay [6] (setting [7]) it was -16%; in assay [6] (setting [8]) it was 52%; in assay [6] (at 50.0 µM), -2.75%. Besides, the growth inhibition in assay [5] (setting [7]) was -22%; in assay [5] (setting [8]), 83% (active); in assay [5] (at 50.0 µM) it was 16.3%.
As for `O=C1c2ccccc2CCC1C(O)(C(F)(F)F)C(F)(F)F` (stereo not drawn), the growth inhibition in assay [1] (setting [7]) was 19%; in assay [1] (setting [8]), 13%; in assay [1] (at 50.0 µM) it was -5.3%; in assay [2] (setting [7]), 16%; in assay [2] (setting [8]) it was 7%; in assay [2] (at 50.0 µM), -3.6%. For the same compound, the growth inhibition was 4% in assay [6] (setting [7]); 11% in assay [6] (setting [8]); 10.9% in assay [6] (at 50.0 µM); -12% in assay [4] (setting [7]); 1% in assay [4] (setting [8]); 31.6% in assay [4] (at 50.0 µM). Moreover, the growth inhibition in assay [5] (setting [7]) is 22%; in assay [5] (setting [8]), 20%; in assay [5] (at 50.0 µM) it was -11.3%.
In the case of `CC(=O)Oc1ccc(-c2ccc(Br)cc2)cc1`, the growth inhibition in assay [1] (setting [7]) was -1%; in assay [1] (setting [8]), 92% (active); in assay [1] (at 50.0 µM), 89.2% (active); in assay [2] (setting [7]), -3%; in assay [2] (setting [8]) it was 91% (active); in assay [2] (at 50.0 µM), 97.9% (active). Further, the growth inhibition is -2% in assay [3] (setting [7]); 89% (active) in assay [3] (setting [8]); 96.4% (active) in assay [3] (at 50.0 µM); 20% in assay [4] (setting [7]); 94% (active) in assay [4] (setting [8]); 97.6% (active) in assay [4] (at 50.0 µM). For the same compound, the growth inhibition was -7% in assay [5] (setting [7]), 94% (active) in assay [5] (setting [8]) and 98% (active) in assay [5] (at 50.0 µM).
Regarding `Cc1ccc(NC(=O)COC(=O)c2cccc3c(=O)c4ccccc4[nH]c23)cc1`, the growth inhibition was 51% in assay [1] (setting [7]); 89% (active) in assay [1] (setting [8]); 74.8% (active) in assay [1] (at 50.0 µM); 27% in assay [2] (setting [7]); 80% (active) in assay [2] (setting [8]); 43.3% in assay [2] (at 50.0 µM). In addition, the growth inhibition is 40% in assay [3] (setting [7]); 89% (active) in assay [3] (setting [8]); 29.6% in assay [3] (at 50.0 µM); 21% in assay [6] (setting [7]); 69% in assay [6] (setting [8]); 61.6% in assay [6] (at 50.0 µM). For the same compound, the growth inhibition in assay [5] (setting [7]) is 49%; in assay [5] (setting [8]) it was 94% (active); in assay [5] (at 50.0 µM), 49.5%.
With `O=C(O)C(Cc1cc(I)c(O)c(I)c1)C1CCCCC1` (stereo not drawn), the growth inhibition was 12% in assay [1] (setting [7]); 99% (active) in assay [1] (setting [8]); 99.2% (active) in assay [1] (at 50.0 µM); 8% in assay [2] (setting [7]); 99% (active) in assay [2] (setting [8]); 99.2% (active) in assay [2] (at 50.0 µM). Moreover, the growth inhibition in assay [6] (setting [7]) was 7%; in assay [6] (setting [8]), 99% (active); in assay [6] (at 50.0 µM), 99% (active); in assay [4] (setting [7]) it was -11%; in assay [4] (setting [8]), 99% (active); in assay [4] (at 50.0 µM), 99.3% (active). Besides, the figures for the growth inhibition in assay [5] (setting [7]), in assay [5] (setting [8]) and in assay [5] (at 50.0 µM) were 6%, 99% (active) and 98.8% (active), respectively.
As to `O=CC1(c2ccc(Cl)cc2)NC(=O)NC1=O` (stereo not drawn), the growth inhibition in assay [1] (setting [7]) is -1%; in assay [1] (setting [8]), 1%; in assay [1] (at 50.0 µM), 3.45%; in assay [2] (setting [7]), -1%; in assay [2] (setting [8]) it was -3%; in assay [2] (at 50.0 µM), -1.7%. Further, the growth inhibition is 2% in assay [3] (setting [7]); 2% in assay [3] (setting [8]); -9.45% in assay [3] (at 50.0 µM); -1% in assay [4] (setting [7]); -1% in assay [4] (setting [8]); -10.3% in assay [4] (at 50.0 µM). For the same compound, the figures for the growth inhibition in assay [5] (setting [7]), in assay [5] (setting [8]) and in assay [5] (at 50.0 µM) were -5%, -4% and 3.35%, respectively.
As for `CN=C(N)N/N=C(\C)c1ccc2c(ccc3ccccc32)c1`, the growth inhibition was 11% in assay [1] (setting [7]); 98% (active) in assay [1] (setting [8]); 89.2% (active) in assay [1] (at 50.0 µM); 14% in assay [2] (setting [7]); 99% (active) in assay [2] (setting [8]); 91.2% (active) in assay [2] (at 50.0 µM). Further, the growth inhibition in assay [6] (setting [7]) is -3%; in assay [6] (setting [8]), 98% (active); in assay [6] (at 50.0 µM), 91.3% (active); in assay [4] (setting [7]) it was 33%; in assay [4] (setting [8]), 99% (active); in assay [4] (at 50.0 µM) it was 88.3% (active). In addition, the values for the growth inhibition in assay [5] (setting [7]), in assay [5] (setting [8]) and in assay [5] (at 50.0 µM) were 35%, 97% (active) and 91.7% (active), respectively.
`CCCCCCCCCCCC[S+](C)C`: the growth inhibition is 31% in assay [1] (setting [7]); 52% in assay [1] (setting [8]); 44.9% in assay [1] (at 50.0 µM); 23% in assay [2] (setting [7]); 80% (active) in assay [2] (setting [8]); 78.3% (active) in assay [2] (at 50.0 µM). Moreover, the growth inhibition in assay [3] (setting [7]) is 36%; in assay [3] (setting [8]), 83% (active); in assay [3] (at 50.0 µM), 89.5% (active); in assay [6] (setting [7]), 17%; in assay [6] (setting [8]), 26%; in assay [6] (at 50.0 µM), 41%. The growth inhibition was 41% in assay [4] (setting [7]); 74% (active) in assay [4] (setting [8]); 90.2% (active) in assay [4] (at 50.0 µM); 30% in assay [5] (setting [7]); 76% (active) in assay [5] (setting [8]); 6.8% in assay [5] (at 50.0 µM).

Values taken from PubChem BioAssay (NCI).
